About 410 targets per protein were measured; listed, in parts, are those with the strongest signals and a random draw of the rest.
How the values were obtained:
Test in all cases: glycan array binding signal (z-score within array); higher = stronger binding
Conditions in all cases: glycan notation: IUPAC condensed, linker removed
[1] = molecular target: Gal(b1-4)GlcNAc(b1-3)Gal(b1-4)GlcNAc(b1-3)Gal(b1-4)GlcNAc(b1-3)Gal(b1-4)GlcNAc(b1-3)Gal(b1-4)GlcNAc(b1-3)Gal(b1-4)GlcNAc(b1-2)Man(a1-3)[Gal(b1-4)GlcNAc(b1-3)Gal(b1-4)GlcNAc(b1-3)Gal(b1-4)GlcNAc(b1-3)Gal(b1-4)GlcNAc(b1-3)Gal(b1-4)GlcNAc(b1-3)Gal(b1-4)GlcNAc(b1-2)Man(a1-6)]Man(b1-4)GlcNAc(b1-4)GlcNAc
Procedure, shortened: (§1)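 The binding signal is a Z-score computed within each array. Data were drawn from 3228 arrays in the Consortium for Functional Glycomics database, restricted to those with a known protein sequence. Scores were averaged over arrays of the same protein sequence at different concentrations or buffers, and over linkers, and negative values can be taken as non-binding.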

[2] = molecular target: Gal(b1-4)GlcNAc(b1-3)[GlcNAc(b1-6)]Gal(b1-4)GlcNAc
Procedure, shortened: as §1

[3] = molecular target: Gal(b1-4)GlcNAc(b1-6)Gal(b1-4)GlcNAc
Procedure, shortened: as §1

[4] = molecular target: Gal(b1-4)GlcNAc(b1-6)[Gal(b1-4)GlcNAc(b1-3)]GalNAc
Procedure, shortened: as §1

Gal3S(b1-3)GlcNAc = molecular target: Gal3S(b1-3)GlcNAc
Procedure, shortened: as §1

Gal3S(b1-4)Glc = molecular target: Gal3S(b1-4)Glc
Procedure, shortened: as §1

Gal3S(b1-4)GlcNAc6S = molecular target: Gal3S(b1-4)GlcNAc6S
Procedure, shortened: as §1

Gal6S(b1-4)Glc6S = molecular target: Gal6S(b1-4)Glc6S
Procedure, shortened: as §1

[5] = molecular target: GalNAc(a1-3)GalNAc(a1-3)Gal(a1-4)Gal(b1-4)GlcNAc
Procedure, shortened: as §1

[6] = molecular target: GalNAc(b1-3)Gal(a1-4)Gal(b1-4)GlcNAc(b1-3)Gal(b1-4)Glc
Procedure, shortened: as §1

[7] = molecular target: GlcNAc(b1-2)[GlcNAc(b1-4)]Man(a1-3)[GlcNAc(b1-2)Man(a1-6)]Man(b1-4)GlcNAc(b1-4)GlcNAc
Procedure, shortened: as §1

GlcNAc(b1-3)Gal = molecular target: GlcNAc(b1-3)Gal
Procedure, shortened: as §1

[8] = molecular target: GlcNAc(b1-3)Gal(b1-4)GlcNAc(b1-3)Gal(b1-4)GlcNAc(b1-3)Gal(b1-4)GlcNAc(b1-3)Gal(b1-4)GlcNAc(b1-2)[GlcNAc(b1-3)Gal(b1-4)GlcNAc(b1-3)Gal(b1-4)GlcNAc(b1-3)Gal(b1-4)GlcNAc(b1-3)Gal(b1-4)GlcNAc(b1-6)]Man(a1-6)[GlcNAc(b1-3)Gal(b1-4)GlcNAc(b1-3)Gal(b1-4)GlcNAc(b1-3)Gal(b1-4)GlcNAc(b1-3)Gal(b1-4)GlcNAc(b1-2)Man(a1-3)]Man(b1-4)GlcNAc(b1-4)[Fuc(a1-6)]GlcNAc
Procedure, shortened: as §1

Kdn(a2-3)Gal(b1-4)Glc = molecular target: Kdn(a2-3)Gal(b1-4)Glc
Procedure, shortened: as §1

[9] = molecular target: Man(a1-2)Man(a1-3)[Man(a1-2)Man(a1-6)]Man(a1-6)[Man(a1-2)Man(a1-2)Man(a1-3)]Man
Procedure, shortened: as §1

[10] = molecular target: Man(a1-2)Man(a1-6)[Man(a1-3)]Man(a1-6)[Man(a1-2)Man(a1-2)Man(a1-3)]Man(b1-4)GlcNAc(b1-4)GlcNAc
Procedure, shortened: as §1

[11] = molecular target: Man(a1-3)[Man(a1-6)]Man(a1-6)[Man(a1-2)Man(a1-3)]Man(b1-4)GlcNAc(b1-4)GlcNAc
Procedure, shortened: as §1

[12] = molecular target: Neu5Ac(a2-3)Gal(b1-3)GlcNAc(b1-3)Gal(b1-4)GlcNAc
Procedure, shortened: as §1

[13] = molecular target: Neu5Ac(a2-3)Gal(b1-4)GlcNAc(b1-3)Gal(b1-4)GlcNAc(b1-3)Gal(b1-4)GlcNAc
Procedure, shortened: as §1

[14] = molecular target: Neu5Ac(a2-3)Gal(b1-4)GlcNAc(b1-3)GalNAc
Procedure, shortened: as §1

[15] = molecular target: Neu5Ac(a2-3)[GalNAc(b1-4)]Gal(b1-4)Glc
Procedure, shortened: as §1

[16] = molecular target: Neu5Ac(a2-6)Gal(b1-4)GlcNAc(b1-2)Man(a1-3)[GlcNAc(b1-2)Man(b1-4)GlcNAc(b1-2)Man(a1-6)]Man(b1-4)GlcNAc(b1-4)GlcNAc
Procedure, shortened: as §1

[17] = molecular target: Neu5Ac(a2-6)Gal(b1-4)GlcNAc(b1-2)Man(a1-3)[Neu5Ac(a2-3)Gal(b1-4)GlcNAc(b1-2)Man(a1-6)]Man(b1-4)GlcNAc(b1-4)GlcNAc
Procedure, shortened: as §1

[18] = molecular target: Neu5Ac(a2-6)Gal(b1-4)GlcNAc(b1-2)Man(a1-6)[GlcNAc(b1-2)Man(a1-3)]Man(b1-4)GlcNAc(b1-4)GlcNAc
Procedure, shortened: as §1

[19] = molecular target: Neu5Ac(a2-6)Gal(b1-4)GlcNAc(b1-3)Gal(b1-4)GlcNAc(b1-2)Man(a1-3)[Neu5Ac(a2-6)Gal(b1-4)GlcNAc(b1-3)Gal(b1-4)GlcNAc(b1-2)Man(a1-6)]GalNAc
Procedure, shortened: as §1

[20] = molecular target: Neu5Ac(a2-6)GalNAc(b1-4)GlcNAc6S
Procedure, shortened: as §1

[21] = molecular target: Neu5Ac(a2-6)GlcNAc(b1-4)GlcNAc(b1-4)GlcNAc
Procedure, shortened: as §1

[22] = molecular target: Neu5Gc(a2-8)Neu5Gc(a2-3)Gal(b1-4)GlcNAc(b1-3)Gal(b1-4)GlcNAc
Procedure, shortened: as §1

B1: Gal 9 (Homo sapiens), O00182 (protein)
chain: MAFSGSQAPYLSPAVPFSGTIQGGLQDGLQITVNGTVLSSSGTRFAVNFQTGFSGNDIAFHFNPRFEDGGYVVCNTRQNGSWGPEERKTHMPFQKGMPFDLCFLVQSSDFKVMVNGILFVQYFHRVPFHRVDTISVNGSVQLSYISFQNPRTVPVQPAFSTVPFSQPVCFPPRPRGRRQKPPGVWPANPAPITQTVIHTVQSAPGQMFSTPAIPPMMYPHPAYPMPFITTILGGLYPSKSILLSGTVLPSAQRFHINLCSGNHIAFHLNPRFDENAVVRNTQIDNSWGSEERSLPRKMPFVRGQSFSVWILCEAHCLKVAVDGQHLFEYYHRLRNLPTINRLEVGGDIQLTHVQT
glycan array binding signal (z-score) [1]: 9.39 | glycan array binding signal (z-score) [2]: 0.555 | glycan array binding signal (z-score) [3]: -0.17 | glycan array binding signal (z-score) [4]: -0.275 | glycan array binding signal (z-score) (Gal3S(b1-3)GlcNAc): 0.996 | glycan array binding signal (z-score) (Gal3S(b1-4)Glc): -0.132 | glycan array binding signal (z-score) (Gal3S(b1-4)GlcNAc6S): 4.06 | glycan array binding signal (z-score) (Gal6S(b1-4)Glc6S): -0.299 | glycan array binding signal (z-score) [5]: 0.672 | glycan array binding signal (z-score) [6]: -0.036 | glycan array binding signal (z-score) [7]: -0.323 | glycan array binding signal (z-score) (GlcNAc(b1-3)Gal): -0.323 | glycan array binding signal (z-score) [8]: 2.32 | glycan array binding signal (z-score) (Kdn(a2-3)Gal(b1-4)Glc): -0.315 | glycan array binding signal (z-score) [9]: -0.311 | glycan array binding signal (z-score) [10]: -0.321 | glycan array binding signal (z-score) [11]: -0.263 | glycan array binding signal (z-score) [12]: 0.431 | glycan array binding signal (z-score) [13]: 0.554 | glycan array binding signal (z-score) [14]: -0.265 | glycan array binding signal (z-score) [15]: -0.302 | glycan array binding signal (z-score) [16]: 0.913 | glycan array binding signal (z-score) [17]: -0.259 | glycan array binding signal (z-score) [18]: -0.323 | glycan array binding signal (z-score) [19]: 5.41 | glycan array binding signal (z-score) [20]: -0.291 | glycan array binding signal (z-score) [21]: -0.318 | glycan array binding signal (z-score) [22]: -0.282
